Laboratory results reported in the supplement of paper PMC3334620.
In all, about 33,000 sequences were measured (“E-score (-0.5 to 0.5)”: median about -0.017, highest 2% from about 0.3 on). Many of the other results were omitted from the sample, so the highest values are more common in it than they were.

Each sequence was assayed against T1, Sut1 (UniProt P53032) (assay: PBM E-score (8-mer binding enrichment) (E-score (-0.5 to 0.5)); higher = stronger / more preferred TF binding). Conditions: protein concentration: 200 nM; construct: GST-full length.
T1 sequence: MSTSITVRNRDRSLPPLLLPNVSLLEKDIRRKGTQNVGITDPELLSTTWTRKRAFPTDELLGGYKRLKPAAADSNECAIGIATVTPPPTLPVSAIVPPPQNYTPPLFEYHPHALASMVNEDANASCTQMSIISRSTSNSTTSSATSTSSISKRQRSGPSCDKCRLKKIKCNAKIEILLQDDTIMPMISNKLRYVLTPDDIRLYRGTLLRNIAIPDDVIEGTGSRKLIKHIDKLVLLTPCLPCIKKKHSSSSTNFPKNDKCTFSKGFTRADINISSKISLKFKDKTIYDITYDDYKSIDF
Experimental: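 Universal 'all 10-mer' protein binding microarrays (Agilent AMADID 015681) probed with GST-tagged S. cerevisiae TFs (full-length or DBD) made by in vitro transcription/translation (PURExpress), about 100-200 nM. Bound TF was detected with fluorescent anti-GST. Each ungapped 8-mer (which stands for itself and its reverse complement) is scored by the PBM enrichment score (E-score), a modified Wilcoxon-Mann-Whitney statistic from -0.5 to +0.5, computed with the Universal PBM Analysis Suite. Scale: above 0.35 generally sequence-specific binding.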

Row | Sequence | PBM E-score
1 | AACGGAGC | 0.231
2 | ACAACGGA | 0.335
3 | ATCGGAAC | 0.14
4 | AAGGGTCT | -0.114
5 | AGGACTAC | -0.118
6 | AATCACAT | 0.139
7 | ACCAAACC | 0.0288
8 | CGAAGATA | 0.132
9 | CGCCGTTA | -0.0973
10 | CGGAATAA | 0.306
11 | CATAACGC | -0.00576
12 | ATCTGCAC | -0.145
13 | GCTCCGTA | 0.291
14 | CTCTCCCC | -0.259
15 | GTCTTAAA | 0.00721
16 | CCCGACAA | 0.173
17 | CGATCCTC | -0.124
18 | CCGACTCC | 0.321
19 | AAGCACGC | -0.122
20 | ATTTCAAA | 0.219
21 | GTGATAAA | 0.0786
22 | TACAAATA | 0.303
23 | GATTCCGA | 0.337
24 | CAATTTCA | 0.00344
25 | TCCACTAA | 0.0668

Row | Sequence | PBM E-score
26 | AACTTAAG | 0.132
27 | TCAACGGA | 0.246
28 | AAGATGGC | -0.0118
29 | TAATCGTA | 0.0634
30 | CTAACTCC | 0.221
31 | GGGACAAC | -0.231
32 | TCTCGGAA | 0.215
33 | GACTTATC | -0.0236
34 | GGTTCGAA | 0.14
35 | GCTTTTTA | 0.161
36 | ACGGAGCT | 0.386
37 | ATTGACCG | 0.0305
38 | CCTTCGCA | -0.178
39 | GGTCCGGA | 0.402
40 | CCTTAAAA | 0.0539
41 | CAGTTGCA | -0.0927
42 | GAATCGCA | -0.0351
43 | CACTCCGC | 0.367
44 | GTAATTAA | 0.161
45 | AACTTTAG | 0.189
46 | AACTTACT | 0.0273
47 | GGACATCA | 0.3
48 | AGTCGGAT | 0.173
49 | ATCCGCAC | -0.0365
50 | GTCTCGGA | 0.316

Row | Sequence | PBM E-score
51 | AGATCGTC | -0.0781
52 | CGGACTAG | 0.452
53 | ACTTCGGG | 0.0676
54 | AGATGATA | 0.175
55 | AACTCGAA | -0.0516
56 | CTATAACA | 0.0773
57 | GAGTTATA | 0.2
58 | ATTCCCTA | 0.11
59 | CGCCAAAG | -0.237
60 | TCATACAA | 0.304
61 | AATCGGTG | 0.0417
62 | ATCGGATA | 0.288
63 | GAGTTAAA | 0.13
64 | AATTGAAG | 0.115
65 | CCGGACAC | 0.112
66 | ATATTTAA | 0.303
67 | GAAACGGA | 0.284
68 | CAATCTCC | 0.312
69 | AAGGTCCA | -0.135
70 | AGAACCTG | -0.0844
71 | AGCTCCGG | 0.466
72 | TGATATAA | 0.222
73 | ATACGTTC | -0.101
74 | TCGGCCGA | 0.323
75 | ATATGCAC | 0.133

Row | Sequence | PBM E-score
76 | CAGCTGAA | -0.109
77 | AAATAATT | 0.338
78 | CCGGAGAC | 0.328
79 | GTTTCGAA | 0.0889
80 | CCGGACAA | 0.283
81 | ACCAACAA | 0.299
82 | CTAGATGA | -0.0501
83 | ACTTATAC | 0.264
84 | AAATTATG | 0.175
85 | ACTAAAAC | 0.159
86 | CATCTGAA | 0.0794
87 | ATCGCAAA | 0.0837
88 | AAACCGGC | 0.0626
89 | AAACTCCT | 0.016
90 | ATCCGGCC | 0.135
91 | CAAACAAA | 0.161
92 | GACCGAAC | 0.0271
93 | ACCGGTCT | -0.115
94 | ATCCGGAA | 0.303
95 | TCTTTTCA | 0.178
96 | AGTAAACG | -0.0776
97 | AGCCGGAA | 0.233
98 | AGGGACTC | -0.186
99 | CACATCGA | -0.0466
100 | GCCGTCCA | 0.00979

Row | Sequence | PBM E-score
101 | CAAACTCC | 0.356
102 | AGGACTTA | -0.0276
103 | TAATTTAA | 0.283
104 | GAATTTTA | 0.251
105 | CTTGAGAA | -0.0815
106 | CTATATAA | 0.158
107 | TAGAATAA | 0.207
108 | AGGCTCCG | 0.357
109 | TCCGTTAA | 0.326
110 | TTGATAAA | 0.328
111 | GGGACCAA | -0.115
112 | CTGATTTC | 0.0415
113 | AAATTACT | 0.234
114 | ATGAATAC | 0.132
115 | AAGGGGGA | -0.0309
116 | ACATTGGC | -0.21
117 | AAAAAACA | 0.313
118 | GCGGCCCA | 0.00935
119 | ACATCTGC | -0.193
120 | ACGCTGTA | -0.0391
121 | CTATTGAA | 0.226
122 | CAACGGAA | 0.25
123 | CGGACCTA | 0.42
124 | CAGTTTTA | 0.0952
125 | CTACTATA | 0.281

Row | Sequence | PBM E-score
126 | GGCGTTGA | -0.134
127 | GGCAATTA | 0.0911
128 | TCTCTAAA | 0.107
129 | CGGCCGCC | -0.05
130 | ACATTTAC | 0.168
131 | CCCCGTCC | -0.194
132 | CGGTGTCC | 0.0917
133 | ACACCGCA | 0.0401
134 | GTGGGGAA | 0.0142
135 | AGACCTCC | -0.207
136 | CCGGGTAA | 0.136
137 | GACACTCC | 0.314
138 | ATGCGCTA | -0.0278
139 | AATCTCCG | 0.454
140 | ACCCGGAG | 0.416
141 | AACTCGGG | -0.135
142 | ATGTCCGA | 0.45
143 | CAATTCCA | -0.032
144 | ATGTGGGG | -0.203
145 | CTAAATAG | 0.0251
146 | CTGGAGTA | 0.0562
147 | ATTAGATG | 0.303
148 | AAATAAAT | 0.329
149 | GGCTTTAC | 0.113
150 | GCATCGTA | -0.0143

Row | Sequence | PBM E-score
151 | AGACTCCC | -0.319
152 | AACCCGAT | -0.0428
153 | GGGCTACC | -0.227
154 | GATCAAAC | -0.00328
155 | GACCGGGC | -0.0226
156 | GCTTCGTA | 0.0454
157 | AATATATA | 0.325
158 | GCCGGACC | 0.198
159 | CACAGTAC | -0.0582
160 | CACCGGAC | 0.409
161 | CCCCGGAA | 0.216
162 | TCTGATAA | -0.0508
163 | CCAAATCC | 0.0309
164 | AGGTCCGA | 0.457
165 | TAGCCCCA | -0.121
166 | AATGTCCT | -0.0934
167 | GGCAGAAA | 0.0918
168 | ATGGAGAA | 0.108
169 | ATCTCGGA | 0.368
170 | AAGACTAA | 0.0716
171 | CATAGGGG | -0.348
172 | CCCACTAG | -0.248
173 | ACCTTGCT | -0.0591
174 | AACTAAAA | 0.31
175 | AAATTATT | 0.328

Row | Sequence | PBM E-score
176 | AGTCCGAG | 0.489
177 | ACGCGGAA | 0.112
178 | GCCGTGTA | -0.196
179 | ACTCCCCG | 0.196
180 | TCGGAAAA | 0.372
181 | AAGAACTT | 0.183
182 | CAATGGGG | -0.163
183 | ATATAGGA | 0.0279
184 | AAACGGAG | 0.37
185 | CCTTCAGA | -0.0889
186 | CCACCGGG | -0.0405
187 | GCTTCCCA | -0.179
188 | CGCGCACC | -0.0354
189 | GACGGAGC | 0.231
190 | AAGTCCTC | 0.0867
191 | GGGAGTAA | 0.0687
192 | ATGCAATC | 0.102
193 | CATCTGAC | -0.163
194 | GCGGGAGC | -0.162
195 | CACAACCA | 0.0851
196 | CCAACCAG | -0.187
197 | CGCTCCGC | 0.0358
198 | CGTGGGTC | -0.162
199 | AGCAGGTC | -0.176
200 | ACCCATGA | -0.124

Row | Sequence | PBM E-score
201 | AACAAATT | 0.306
202 | GTAATTTA | 0.221
203 | AAATTTAA | 0.318
204 | CGTTAAGC | 0.125
205 | CTCCGTCA | 0.369
206 | CTATCTCC | 0.114
207 | AAGGAGTA | 0.0607
208 | GGCGAGCC | -0.157
209 | AAATTAAT | 0.292
210 | CTTTTGAA | 0.152
211 | ATCCGCAG | 0.0529
212 | CACCGGTC | -0.223
213 | AACCGGAC | 0.345
214 | GGAACTCA | -0.0534
215 | TGCTTCAA | 0.0485
216 | ACTTCTCA | -0.033
217 | AGTTTACA | 0.106
218 | AGATATAC | 0.0915
219 | GACGCGTC | -0.325
220 | GATGCTAA | 0.0485
221 | CTTTTCTC | 0.107
222 | ATAAATAG | 0.295
223 | ACCGGACT | 0.485
224 | AAAACTAT | 0.231
